Source: PubChem
BRCA1 expr act: qHTS Assay to Identify Small Molecule Activators of BRCA1 Expression; Potency, µM (highest dose often 46.1 µM), for inactives: top-dose activation, actives largely listed as activators; actives 1.1% (n = 380,000); MCF7-BRCA1-FFLuc reporter, luminescence, 48 h; response scale: scaled: vehicle 0%, 10 µM genistein 100%; also: potency is read from the fitted curve at half-maximal effect; nearly all actives have a fitted effect of over 80% in size
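Luminescence from a BRCA1-driven firefly luciferase in MCF7 cells was read after 48 h compound exposure at 37 C. Data normalized against DMSO and a 10microM genistein activation control, then curve-fitted across the titration.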
RGS4 inhibitor: Inhibitors of Regulator of G Protein Signaling (RGS) 4: qHTS. Regulator of G-protein signaling 4 (Homo sapiens), P49798. AID 504845, 2011. Transcreener GDP fluorescence polarization, RGS4-accelerated GTP hydrolysis. Potency, µM (doses to about 114 µM), inactives show at the highest dose activity change, negative = inhibition, usual class: inhibitors. actives 0.039% (n = 390,000); also: potency is read from the fitted curve at half-maximal effect; % is scaled to controls: 0 for no effect and ±100 for the full control effect; nearly all actives have a fitted effect of over 75% in size
Target sequence (P49798 whole entry, looked up): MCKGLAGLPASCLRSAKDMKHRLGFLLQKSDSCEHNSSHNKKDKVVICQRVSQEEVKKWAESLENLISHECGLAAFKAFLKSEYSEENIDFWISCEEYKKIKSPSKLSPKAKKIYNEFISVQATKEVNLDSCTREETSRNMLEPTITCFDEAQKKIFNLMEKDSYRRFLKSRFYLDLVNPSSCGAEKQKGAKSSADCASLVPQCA
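MLSMR compounds (23 nl, pin-transferred) preincubated 10 min at room temperature with a 500nM (2x) first reagent, then RGS4 at 900nM (2x) plus Transcreener GDP mix added; fluorescence polarization (620/688 nm) read before and after 90 min at 30 °C.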
B2AR arrestin: qHTS assay of beta-arrestin-biased ligands of beta2-adrenergic receptor | actives 0.02% (n = 330,000) | Beta-2 adrenergic receptor (Homo sapiens), P07550 | beta-arrestin recruitment to beta2AR, cell-based reporter | Potency, µM (doses to about 46.1 µM), for inactives: at the highest dose activation, actives largely listed as activators;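 also: potency is read from the fitted curve at half-maximal effect; 0% = DMSO controls and full agonism = EC100 isoproterenol or metaproterenol; nearly all actives have a fitted effect of over 65% in size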
DRD3 agonist: qHTS of D3 Dopamine Receptor Agonist: qHTS | D3R DiscoveRx beta-arrestin cells, luminescence, 90 min | actives 0.58% (n = 410,000) | AID 652048, 2013 | max activation, % | D(3) dopamine receptor (Homo sapiens), P35462; in the data active = max activation above about 30%; also: 0% is about no effect
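Agonist mode: compounds and dopamine controls were applied to plated cells for 90 min at 37 degrees C after an overnight attachment at 1500 cells/well. Luminescent read-out followed 30 - 60 minutes at room temperature with DiscoveRx detection reagent.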
PTHR1 agonist: qHTS for PTHR1 Agonists: Primary Screen | Parathyroid hormone/parathyroid hormone-related peptide receptor (Homo sapiens), Q03431 | HEK293 GP2 PTHR1 cells, GloSensor cAMP luminescence, 1 h | Potency, µM (highest dose often 115 µM), inactives show at the top dose activation, hits mostly activators | actives 0.075% (n = 410,000) | AID 743266, 2014; also: potency is read from the fitted curve at half-maximal effect; nearly all actives have a fitted effect of over 55% in size
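HEK-293-derived GP2 cells expressing PTHR1 and a GloSensor cAMP reporter, 3,000/well, plated overnight, given luciferin plus IBMX (each 0.5 mM as added) for 1 h at 37 °C, then compound for 1 h at 37 °C. Luminescence was read after 15 min at room temperature.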
D3 antag: qHTS of D3 Dopamine Receptor Antagonist: qHTS; D(3) dopamine receptor (Homo sapiens), P35462; D3R cells, DiscoveRx beta-arrestin luminescence, antagonist mode; stronger effect = lower value; max response, negative = inhibition, %; actives 2.5% (n = 360,000); AID 652054, 2013; in the data active = max response below about -50%; inconclusive = no clear call, values can overlap the other calls; also: % is scaled to controls: 0 for no effect and ±100 for the full control effect
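Cells expressing the human receptor were seeded at 1500 cells/well, incubated overnight at 37 degrees C in 5% CO2, then exposed to library compounds with dopamine controls for 90 minutes at 37 degrees C before luminescent detection.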
* hit, by the source's call; i = inactive; ? = inconclusive; . = no result shown; [ ] = dose if it differs, or a comment. Hits are enriched below; roughly 3.7% of the tested compounds scored in any of these assays. Unless noted, calls follow the shape of the dose curve; as a rule, active = well fitted curve in the direction sought with a large enough effect; inconclusive = small, poorly fitted or top-dose-only effect, or another doubt; inactive = no such curve, though single readings can be large; an effect the other way counts as inactive or inconclusive.

SMILES | BRCA1 expr act | RGS4 inhibitor | B2AR arrestin | DRD3 agonist | PTHR1 agonist | D3 antag
CCCc1cc2c(=O)c(-c3ccccn3)coc2cc1OC | 5.6µM* | -7% | -1% | 5 | -55%[57.5 µM] | 10
CCCCn1nc2cc(C(=O)NCCc3cccs3)ccc2c1OCC | 67% | 2% | 0% | 0 | -30% | 9
Cc1ccc(N(C)C(=O)Cn2ncc3c([nH]c4ccccc43)c2=O)cc1C | . | 4% | . | 7 | -15% | .
Cc1ccccc1-c1cnc(C(O)c2ccccc2)[nH]1 (stereo not drawn) | 4.5µM* | . | . | -5 | -8% | -24
Cc1cc(=O)c(C(=O)O)cn1Nc1ccc(Cl)cc1 | 15% | -12% | 0% | 2 | i | -53*
Clc1cnc(N/N=C/c2ccncc2)c(Cl)c1 | 11% | 25% | 0% | -4 | -7% | 11
COc1ccccc1-n1cc(C(=O)NCC(=O)N2CCN(c3ccccc3)CC2)c2ccccc2c1=O | 13µM* | -6% | 0% | -16 | i | -14
Cc1ccc(NC(=O)CCCSc2nc3ccccc3[nH]2)cc1 | -6% | 4% | 0% | -1 | -9% | 3
Cc1ccccc1NC(=S)NNc1ncc(C(F)(F)F)cc1Cl | -31% | ? | 0% | -16 | -15% | -93*
Cc1occc1C(=O)N/N=C/c1ccc(-c2ccccc2)cc1 | ? | -6% | 0% | -10 | -25% | -15
Cc1cc2oc(=O)cc(CN3CCC(C)CC3)c2cc1Cl | 64% | 15% | 0% | -4 | -8% | -52*
O=C(c1cn(Cc2ccccc2)nc1-c1cccnc1)N1CCc2ccccc2C1 | -26% | 45% | -2% | 10 | -2% | -5
O=C(/C=C/c1ccc(F)cc1)NCc1cccs1 | 14µM* | 6% | -1% | 0 | -14% | 10
Cc1ccc(OCCCNC2CCCC2)cc1 | 0% | 10% | -1% | -2 | -5% | -14
Cc1nc2ccc(NC(=O)Cc3cccs3)cc2s1 | 3.5µM* | -13% | -1% | 9 | i | 8
COc1ccc2c(c1)CCc1c(C(=O)N3CCOCC3)noc1-2 | 2.8µM* | -24% | 0% | 10 | -44%[57.5 µM] | -27
CCCCNCCCOc1cccc(Cl)c1Cl | -53% | -3% | 0% | -21 | i | -81*
O=C(CN(C(=O)CCC(=O)Nc1ccccn1)c1cccc(F)c1)NCc1ccc2c(c1)OCO2 | -15% | -16% | 0% | 9 | 6% | -8
CC1(C(=O)NCc2ccco2)Cc2c(-c3ccc(C(N)=O)cc3)ccnc2O1 (stereo not drawn) | -40% | . | . | -3 | i | 9
CC(=O)Nc1c(C(=O)NCc2ccccc2)nnn1Cc1ccccc1 | -14% | -33% | 0% | 2 | i | -56*
CCOC(=O)C(NC(=O)NCc1ccccc1)(OCC)C(F)(F)F (stereo not drawn) | -64% | -27% | -1% | -2 | i | 0
CCN1CCN(Cc2c(OC)ccc3ccccc23)CC1 | 1% | 7% | 0% | -30 | i | ?
